tested on: ZAP70; details: concentration: 1 μM, replicates: in singlicate; n = 1
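Further: KINOMEscan kinase panel screen.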

SMILES | %Inh [%]
Cc1ccc(-c2nc(Nc3ccncc3)c3ccccc3n2)s1 [GSK189015] | 0
CNc1nc(-c2ccc3c(N)n[nH]c3c2)cc(N2C[C@@H](C(=O)NC3CCCCC3)OC[C@H]2C)n1 [GSK2375584] | 0
Cn1cnc2c(N)ncnc21 [SKF-97623] | 12
Fc1ccc(-c2nc[nH]c2-c2ccncc2)cc1 [SB-217360] | 0
COc1cccc(NC(=O)Nc2ccc(C)c(-c3ccc(C(=O)Nc4ccncc4)cc3)c2)c1 [GSK1398474] | 0
Nc1ncnc2occ(-c3ccc4c(c3)CCN4C(=O)Cc3cc(F)ccc3F)c12 [GSK2645446] | 0
COc1ccc(CSc2nnc(-c3ccc4nccn4c3)o2)cc1C(F)(F)F | 0
Cc1cccc2c(-c3ccncn3)c(-c3ccc(F)cc3)nn12 [GW515532] | 20
Cc1ccccc1-c1cc(-c2c[nH]nc2-c2ccccn2)ccn1 [GW680061] | 0
CCCCc1nn2ncccc2c1-c1ccnc(NC2CC2)n1 [GW684374] | 0
CCn1c(-c2ccccc2)nc2cnccc21 [SB-733416] | 0
Cn1cncc1-c1cc2c(Nc3ccc(OCc4ccccc4)cc3)ncnc2cn1 [GW281179] | 20
Cc1c(Cn2c3ccccc3n3c(=O)cc(N4CCOCC4)nc23)cccc1C(F)(F)F [GSK2306394] | 0
CS(=O)(=O)CCNCc1nc(-c2ccc3ncnc(Nc4ccc(OCc5ccccc5)c(Cl)c4)c3c2)cs1.Cl [GW582764] | 0

Source: PMC5540273 (PLoS ONE, 2017)
